Results as given in PubChem BioAssay (Tox21).
Where “and” joins values, the source holds several entries; their conditions need not be identical. Equal entries are not always repeated. Records with an inconclusive call do not appear. Calls of active or inactive are those of the source. Calls follow the shape of the dose curve; as a rule, active = well fitted curve in the direction sought with a large enough effect in the repeat runs; inconclusive = weak or mixed curves; inactive = no such curve, though single readings can be large; an effect the other way counts as inactive or inconclusive.

Key:
[1] = Human pregnane X receptor (PXR) small molecule agonists, qHTS cell viability counter screen (AID 1346977); settings: PXR-Luc HepG2 viability, CellTiter-Fluor, 24 h; series mostly up to 92.4 µM; also: nearly all actives have a fitted effect of over 50% in size
Procedure, shortened: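 Measures live-cell protease fluorescence (CellTiter-Fluor) in PXR-Luc HepG2 cells treated 24hr with compounds at 37C. Cells had 5hr to attach before pin transfer of DMSO solutions.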

[2] = Caspase-3/7 induction in HepG2 cells by small molecules, qHTS assay (AID 1346978); settings: HepG2 caspase-3/7 activation, Caspase-Glo luminescence, 17 h; series mostly up to 92.4 µM; also: nearly all actives have a fitted effect of over 15% in size
Procedure, shortened: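 Caspase-3/7 induction was measured by Caspase-Glo 3/7 luminescence (30 min, room temperature) after a 17 hr compound exposure of wild-type HepG2 cells seeded at 2,000 per well and pre-incubated 5 hr.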

[3] = Caspase-3/7 induction in CHO-K1 cells by small molecules, qHTS cell viability counter screen (AID 1346979); settings: CellTiter-Fluor fluorescence, 17 h; series mostly up to 92.4 µM; also: nearly all actives have a fitted effect of over 35% in size; also: potency is read from the fitted curve at half-maximal effect
Procedure, shortened: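 In the same wells as the caspase read, viability of compound-treated wild-type CHO-K1 cells was assessed using CellTiter-Fluor, added after 16hr at 37C and measured by fluorescence following 1hr further incubation.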

[4] = Caspase-3/7 induction in CHO-K1 cells by small molecules, qHTS assay (AID 1346980); settings: CHO-K1 caspase-3/7 induction, Caspase-Glo luminescence, 17 h; series mostly up to 92.4 µM; also: nearly all actives have a fitted effect of over 15% in size
Procedure, shortened: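 Luminescent Caspase-Glo 3/7 read (30min, room temperature) quantified apoptosis induction. Cells were wild-type CHO-K1, treated with compound for 17hr at 37 C and 5% CO2.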

[5] = Caspase-3/7 induction in HepG2 cells by small molecules, qHTS cell viability counter screen (AID 1346981); settings: CellTiter-Fluor fluorescence, 17 h; series mostly up to 92.4 µM; also: nearly all actives have a fitted effect of over 30% in size
Procedure, shortened: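 Wild-type HepG2 cells, 2,000/well, settled 5 hr at 37 C, 5% CO2 before compound addition. Viability read by CellTiter-Fluor fluorescence, reagent added after 16 hr compound exposure, then 1 hr at 37C, in the same wells as the caspase read.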

[6] = target: Nuclear receptor subfamily 1 group I member 2 (Homo sapiens) (UniProt O75469); assay: Human pregnane X receptor (PXR) small molecule agonists, qHTS assay (AID 1346982); settings: PXR-Luc HepG2, CYP3A4 luciferase reporter, 24 h; series mostly up to 92.4 µM; also: nearly all actives have a fitted effect of over 35% in size; also: potency is read from the fitted curve at half-maximal effect
Procedure, shortened: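 PXR-Luc HepG2 reporter cells (CYP3A4-driven luciferase) in 5% charcoal-stripped FBS medium, plated 5 h before compound addition, then treated 24 h at 37C. Luciferase read by ONE-Glo luminescence after 30 min at room temperature.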

[7] = target: Cytochrome P450 2D6 (Homo sapiens) (UniProt P10635); assay: Cytochrome P450 Family 2 Subfamily D Member 6 (CYP2D6) small molecule antagonists: luciferase reporter qHTS assay (AID 1671196); settings: P450-Glo CYP2D6 enzyme assay, luciferin luminescence, 1 h; series mostly up to 115 µM; also: nearly all actives have a fitted effect of over 50% in size; also: potency is read from the fitted curve at half-maximal effect
Procedure, shortened: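 Cell-free P450-Glo system: CYP2D6 with proluciferin substrate was pre-incubated with compound for 10 min, then reacted with NADPH regeneration for 1 h at room temperature. Luciferin product was detected after 20 min, and data were reported as relative luminescence units.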

[8] = target: Nuclear receptor subfamily 1 group I member 2 (Rattus norvegicus) (UniProt Q9R1A7); assay: Rat pregnane X receptor (rPXR) activation by small molecules, qHTS assay (AID 1346983); settings: rPXR luciferase reporter cells, One-Glo luminescence, 24 h; max activation: active compounds read high; also: nearly all actives have a fitted effect of over 20% in size; also: potency is read from the fitted curve at half-maximal effect
Procedure, shortened: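 Luminescent readout (One-Glo luciferase, 30 min room temperature) followed 24 hr compound treatment at 37 C of rPXR cells plated 2,000 per well and preincubated 5hr; qHTS format with compounds delivered in DMSO.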

[9] = target: Nuclear receptor subfamily 1 group I member 2 (Homo sapiens) (UniProt O75469); assay: CYP3A4 induction through human pregnane X receptor (PXR) by small molecules, qHTS assay (AID 1346984); settings: DPX-2 HepG2 PXR, CYP3A4-luciferin luminescence, 24 h; series mostly up to 46.1 µM; also: nearly all actives have a fitted effect of over 40% in size
Procedure, shortened: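 DPX-2 HepG2 cells carrying a PXR response element and CYP3A4-promoter luciferase construct, treated with compounds 24 hr at 37C. Then P450-Glo CYP3A4 Luciferin-IPA substrate (3uM final) for 3 hr at 37C, One-Glo added, luminescence read.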

[10] = target: Nuclear receptor subfamily 1 group I member 2 (Homo sapiens) (UniProt O75469); assay: Human pregnane X receptor (PXR) activation by small molecules, qHTS assay (AID 1346985); settings: DPX-2 HepG2 CYP3A4-luciferase, 24 h; series mostly up to 38.3 µM; also: nearly all actives have a fitted effect of over 40% in size; also: potency is read from the fitted curve at half-maximal effect
Procedure, shortened: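 DPX-2 cells (HepG2 co-transfected with a PXR response element and a CYP3A4-promoter luciferase construct) were seeded at 2,000 per well, rested 5 hr at 37C, then exposed to DMSO-dissolved compounds for 24 hr. Activation was read as luciferase luminescence.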
% is scaled to controls: 0 for no effect and ±100 for the full control effect.

Sequence of Cytochrome P450 2D6 (Homo sapiens) (P10635 whole entry, looked up): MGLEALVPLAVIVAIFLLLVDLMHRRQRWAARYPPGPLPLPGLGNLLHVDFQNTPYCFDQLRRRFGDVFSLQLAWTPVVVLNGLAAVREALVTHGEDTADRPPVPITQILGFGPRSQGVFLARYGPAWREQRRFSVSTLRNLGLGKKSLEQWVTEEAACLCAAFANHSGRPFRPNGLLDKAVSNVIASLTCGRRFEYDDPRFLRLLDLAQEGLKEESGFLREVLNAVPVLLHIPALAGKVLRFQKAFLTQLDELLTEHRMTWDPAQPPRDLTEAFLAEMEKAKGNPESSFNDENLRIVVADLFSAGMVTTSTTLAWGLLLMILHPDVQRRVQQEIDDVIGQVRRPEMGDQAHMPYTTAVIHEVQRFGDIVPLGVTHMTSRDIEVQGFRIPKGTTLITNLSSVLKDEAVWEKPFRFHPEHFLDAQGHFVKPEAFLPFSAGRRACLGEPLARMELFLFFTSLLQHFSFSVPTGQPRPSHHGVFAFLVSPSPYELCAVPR
Sequence of Nuclear receptor subfamily 1 group I member 2 (Homo sapiens) (O75469 whole entry, looked up): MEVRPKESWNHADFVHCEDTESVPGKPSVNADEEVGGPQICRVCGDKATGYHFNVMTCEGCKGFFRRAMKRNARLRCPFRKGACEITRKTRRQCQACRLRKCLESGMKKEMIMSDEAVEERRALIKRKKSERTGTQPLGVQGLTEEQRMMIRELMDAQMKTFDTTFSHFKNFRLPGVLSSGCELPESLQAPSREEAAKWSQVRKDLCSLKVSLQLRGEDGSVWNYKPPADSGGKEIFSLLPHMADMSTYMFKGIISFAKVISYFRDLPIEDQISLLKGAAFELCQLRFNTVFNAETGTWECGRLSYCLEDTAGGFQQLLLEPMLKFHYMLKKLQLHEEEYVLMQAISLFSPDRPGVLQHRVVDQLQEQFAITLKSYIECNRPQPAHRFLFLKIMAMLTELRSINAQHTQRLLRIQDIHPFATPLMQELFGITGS
Sequence of Nuclear receptor subfamily 1 group I member 2 (Rattus norvegicus) (Q9R1A7 whole entry, looked up): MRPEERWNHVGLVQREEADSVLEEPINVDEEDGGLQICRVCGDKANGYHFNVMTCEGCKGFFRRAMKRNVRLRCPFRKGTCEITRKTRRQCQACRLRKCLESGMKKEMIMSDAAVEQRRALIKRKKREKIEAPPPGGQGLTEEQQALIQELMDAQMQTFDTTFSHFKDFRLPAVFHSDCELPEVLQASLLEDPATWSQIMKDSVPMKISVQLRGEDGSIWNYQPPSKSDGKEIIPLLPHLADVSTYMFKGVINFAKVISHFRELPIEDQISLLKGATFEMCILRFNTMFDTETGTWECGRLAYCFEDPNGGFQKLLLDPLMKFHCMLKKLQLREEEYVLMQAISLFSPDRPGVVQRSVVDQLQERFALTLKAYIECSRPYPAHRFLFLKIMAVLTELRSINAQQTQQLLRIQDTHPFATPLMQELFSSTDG

C[N+]1(CC2COC(c3ccccc3)(c3ccccc3)O2)CCCCC1 (stereo not drawn)
active: Potency [7] 1.69 µM
inactive: activity change, negative = cytotoxicity [1] -0.185% [at 19 µM] | caspase activation [2] -0.482% [at 19 µM] | activity change, negative = cytotoxicity [3] 2.24% [at 19 µM] | caspase-3/7 activation [4] -0.436% [at 19 µM] | activity change, negative = cytotoxicity [5] 9.88% [at 19 µM] | activation [6] 5.26% [at 19 µM]

CC(CO)(CO)[N+](=O)[O-]
inactive: Potency [1] | outcome [2] | Potency [3] | outcome [4] | Potency [5] | Potency [6] | Potency [7]

COc1cc(C)nc(-n2nc(C)cc2OC)n1
inactive: Potency [1] | outcome [2] | Potency [3] | outcome [4] | Potency [5] | max activation [8] 0.673%

COC(=O)C1=C(C)NC(C)=C(C(=O)OC(C)C)C1c1cccc2nonc12 (stereo not drawn)
inactive: Potency [1] | outcome [2] | outcome [4] | Potency [9]
active: Potency [3] 26.6 µM | Potency [6] 1.33 µM | Potency [8] 10 µM | Potency [10] 0.891 µM

COc1ccc2cc1Oc1cc3c(cc1OC)CC[N+](C)(C)[C@H]3Cc1ccc(cc1)Oc1c(OC)c(OC)cc3c1[C@@H](C2)[N+](C)(C)CC3
inactive: Potency [1] | outcome [2] | Potency [3] | outcome [4] | Potency [6] | max activation [8] 0.186% | Potency [9] | Potency [10] | Potency [7]

C[N+](C)(CCOc1ccccc1)Cc1cccs1
active: Potency [7] 0.195 µM
inactive: Potency [1] | outcome [2] | Potency [3] | outcome [4] | Potency [5]

CC(C#N)(CCC(=O)O)N=NC(C)(C#N)CCC(=O)O (stereo not drawn)
inactive: Potency [1] | outcome [2] | Potency [3] | outcome [4] | Potency [5] | Potency [7]

Cc1ncc(COP(=O)(O)O)c(C=O)c1O
inactive: Potency [1] | outcome [2] | Potency [3] | outcome [4] | Potency [6] | max activation [8] -2.51% | Potency [9] | Potency [10] | Potency [7]

C=CCCC(=O)O
inactive: Potency [1] | outcome [2] | Potency [3] | outcome [4] | Potency [5] | Potency [6] | Potency [7]

C=CN1CCCCCC1=O
inactive: Potency [1] | outcome [2] | Potency [3] | outcome [4] | Potency [6] | Potency [7]

CCCc1nn(C)c2c(=O)[nH]c(-c3cc(S(=O)(=O)N4CCN(C)CC4)ccc3OCC)nc12
inactive: Potency [1] | outcome [2] | Potency [3] | outcome [4] | Potency [5] | Potency [7]

CCOC(=O)c1cnc2c(cnn2CC)c1NN=C(C)C
inactive: Potency [1] | outcome [2] | Potency [3] | outcome [4] | Potency [5] | Potency [9]
active: Potency [10] 8.91 µM

CC(C)(C)c1ccc(-c2ccc(C(C)(C)C)cc2)cc1
inactive: Potency [1] | outcome [2] | Potency [3] | outcome [4] | Potency [6] | Potency [7]

CCCCCCCC1CCCC1=O (stereo not drawn)
inactive: Potency [1] | outcome [2] | Potency [3] | outcome [4] | Potency [6]

C=C[Si](OC(C)=O)(OC(C)=O)OC(C)=O
inactive: Potency [1] | outcome [2] | Potency [3] | outcome [4] | Potency [6]

CC(COc1ccccc1)NN (stereo not drawn)
inactive: Potency [1] | outcome [2] | Potency [3] | outcome [4] | Potency [6] | Potency [7]

CCCCCCCCN1CCCC1=O
inactive: Potency [1] | outcome [2] | Potency [3] | outcome [4] | Potency [7]
active: Potency [6] 24.3 µM

CN(C)CCCN(C)CCCN(C)C
inactive: Potency [1] | outcome [2] | Potency [3] | outcome [4] | Potency [6] | Potency [7]

C[C@H]1[C@H](NC(=O)/C(=N/OC(C)(C)C(=O)O)c2csc(N)n2)C(=O)N1S(=O)(=O)O (stereo in doubt)
inactive: Potency [1] | outcome [2] | Potency [3] | outcome [4] | Potency [5] | max activation [8] -2.74% | Potency [7]

COc1ccccc1OCC1CNC(=O)O1 (stereo not drawn)
inactive: Potency [1] | outcome [2] | Potency [3] | outcome [4] | Potency [5] | Potency [6] | Potency [7]

CCOc1ccccc1OCC
inactive: Potency [1] | outcome [2] | Potency [3] | outcome [4] | Potency [6]

CCCCc1ccc2c(n1)[C@@H](c1ccc(OC)cc1C[C@H](C)C(=O)O)[C@H](C(=O)O)[C@H]2c1ccc2c(c1)OCO2
active: Potency [7] 71 µM
inactive: Potency [1] | outcome [2] | Potency [3] | outcome [4] | Potency [5] | Potency [6]

CN1[C@@H]2CC[C@H]1CC(OC(=O)C(O)c1ccccc1)C2 (stereo partly drawn)
inactive: Potency [1] | outcome [2] | Potency [3] | outcome [4] | Potency [6] | max activation [8] 2.11% and -0.222% | Potency [9] | Potency [10] | Potency [7]

CC/C=C\CCOC(C)OCC (stereo not drawn)
inactive: Potency [1] | outcome [2] | Potency [3] | outcome [4] | Potency [6] | Potency [7]

CCCCCCCCCCCCCCC(=O)O
inactive: Potency [1] | outcome [2] | Potency [3] | outcome [4] | Potency [6] | Potency [7]

C=C(C)C(=O)OCC(O)CO (stereo not drawn)
inactive: Potency [1] | outcome [2] | Potency [3] | outcome [4] | Potency [6] | Potency [7]

O=C(O)CCSCCC(=O)O
inactive: Potency [1] | outcome [2] | Potency [3] | outcome [4] | Potency [6] | Potency [7]

CC[N+](CC)(CC(=O)Nc1c(C)cccc1C)Cc1ccccc1 (tested in a mixture with another compound)
active: Potency [7] 0.0262 µM
inactive: Potency [1] | outcome [2] | Potency [3] | outcome [4] | Potency [5]
